# High-throughput results deposited in PubChem by National Center for Advancing Translational Sciences (NCATS).
# Tb PYK inh = inhibitors of Trypanosoma brucei pyruvate kinase. Potency, µM (top dose mostly 76.8 µM), most hits filed as inhibitors. AID 624173. TbPYK enzyme, Kinase-Glo Plus ATP luminescence, 45 min. 410,000 compounds, 0.12% hits; note: nearly all actives have a fitted effect of over 50% in size
#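 In this concentration-response screen, enzyme-free wells defined baseline while DMSO plates tracked drift. Each reaction combined TbPYK, substrate, compound and 130 uM ADP for 45 min at room temperature. Kinase-Glo Plus luminescence gave the signal.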
# Sm TGR block = S. mansoni TGR enzyme inhibition; Q962Y6; AID 485364; purified TGR, DTNB reduction, TNB absorbance 405 nm; 360,000 compounds, 3% hits; Potency, µM (titrated, usually from 114 µM), most hits filed as inhibitors; note: nearly all actives have a fitted effect of over 60% in size
#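 TGR 20 nM + NADPH 100 uM (dispensed conc.), cpd preinc 15 min RT; start with NADPH (500 uM addition) then DTNB (15 mM addition). Kinetic TNB absorbance, 405 nm filter. Four-parameter Hill fit across titration.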
# Giardia FBPA inh = inhibitors of Giardia lamblia fructose-1,6-bisphosphate aldolase | purified Giardia FBPA | A8B2U2 | Potency, µM (series often up to 59.6 µM), most hits filed as inhibitors | 290,000 compounds, 0.71% hits; note: nearly all actives have a fitted effect of over 55% in size
# Target sequence (A8B2U2 whole entry, looked up): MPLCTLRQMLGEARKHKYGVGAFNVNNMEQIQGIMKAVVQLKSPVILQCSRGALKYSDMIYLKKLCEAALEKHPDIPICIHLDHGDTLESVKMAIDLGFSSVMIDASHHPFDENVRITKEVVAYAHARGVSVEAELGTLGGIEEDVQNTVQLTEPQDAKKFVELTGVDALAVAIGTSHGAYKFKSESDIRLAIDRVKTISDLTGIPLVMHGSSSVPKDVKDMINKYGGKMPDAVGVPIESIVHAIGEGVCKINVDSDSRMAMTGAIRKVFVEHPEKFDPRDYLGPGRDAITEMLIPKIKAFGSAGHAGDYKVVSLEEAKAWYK
#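 Giardia FBPA (40 nM reagent) was preincubated 10 min at RT with compound (up to 57.5 uM final), then substrate plus GAPDH/TPI/NAD/arsenate coupling system with diaphorase/resazurin was added; resorufin fluorescence (525/598 nm) was read after 20 min.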
# HCMV antiviral = inhibitors of human cytomegalovirus. AID 1259415. activity change, negative = inhibition, % at 57.5 µM. HFF cells, HCMV-luciferase reporter, 72 h; active compounds read low. 410,000 compounds, 4.5% hits; in the data active = activity change below about -60%; inconclusive = no clear call, values can overlap the other calls; inactive = above about -39%
#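 Two-dose cell screen: HFF monolayers treated with compounds and infected with luciferase-expressing HCMV at 1 PFU/cell, 72 h at 37C, then lysed for luciferase measurement.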
# RE007 growth inh = less growth of the S. pombe RE007 Vpr strain | 360,000 compounds, 0.21% hits | S. pombe RE007 Vpr strain, BacTiter-Glo ATP luminescence, 24 h | Potency, µM (titrated, usually from 92.2 µM), usual class: inhibitors | AID 651644; active = well fitted falling curve with a large enough effect; inconclusive = small, poorly fitted or top-dose-only effect; inactive = no such curve, though single readings can be large or run the other way; note: nearly all actives have a fitted effect of over 50% in size
#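 Fission yeast strain RE007, carrying one chromosomally integrated HIV-1 vpr copy, was seeded at OD 0.01 in PMG+AL medium with 23 nL pinned compound. After 24 h at 30 °C and 99% humidity, viability was read by BacTiter-Glo luminescence.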
# FMDV inh = antivirals against foot and mouth disease virus | FMDV antiviral cell-based qHTS | Potency, µM (series often up to 57.9 µM), actives largely listed as inhibitors | 410,000 compounds, 1.2% hits; calls by dose curve; tested in HEK293T cells; note: read-out not given here; nearly all actives have a fitted effect of over 45% in size
# Numbers stand for hits; n = inactive; u = inconclusive; x = no result shown; [ ] = another dose, or the depositor's remark. A selection: hits, their analogues and other compounds. The true share with any hit is near 7.7%. Unless noted, calls come from the whole dose curve; as a rule, active = well fitted curve in the direction sought with a large enough effect; inconclusive = small, poorly fitted or top-dose-only effect, or another doubt; inactive = no such curve, though single readings can be large; an effect the other way counts as inactive or inconclusive.
SMILES,Tb PYK inh,Sm TGR block,Giardia FBPA inh,HCMV antiviral,RE007 growth inh,FMDV inh
CCOC(=O)c1cc(S(=O)(=O)N2CCN(c3ccccc3F)CC2)[nH]n1,n,n,x,n,x,n
Cc1ccc(-c2nnc(C3CCN(S(=O)(=O)c4ccc(C)c(C)c4)CC3)o2)cc1,n,n,x,u,x,n
Cc1ccc(NC(=O)c2cc(S(=O)(=O)N3CCC4(CC3)OCCO4)ccc2F)cc1Cl,n,n,x,n,x,n
CCOC(=O)c1cc(-c2ccccc2)n(CCC(=O)Nc2ccc(C(F)(F)F)cc2)c1C,n,n,x,-97.7,x,u
C=CCn1c(SCC(=O)NCC2CCCO2)nc2scc(-c3ccco3)c2c1=O (stereo not given),n,7.9µM,n,n,n,n
Cn1c(SCc2ccccc2)nnc1C1CCCN(Cc2cccc3ncccc23)C1 (stereo not given),x,x,x,x,x,n
Cc1ccc(CSc2nc3cccnc3n2Cc2nc(-c3ccccc3F)oc2C)cc1,n,n,x,n,x,n
c1ccc(-c2csc3ncnc(NCC4COc5ccccc5O4)c23)cc1 (stereo not given),n,n,n,-87.7,n,28.2µM
Cc1cc(-c2ccccc2)nc2cc(C(=O)NCc3ccco3)nn12,n,32µM,n,n,n,n
Fc1ccc(-c2noc3ncnc(NCC4CCN(Cc5ccc(Cl)cc5)CC4)c23)cc1,n,n,x,-65.3,x,n
O=C1c2ccccc2C(=O)N1CCC(=O)N1CCc2ccccc21,n,x,x,n,n,n
Cc1onc(C(=O)NCCc2ccccc2)c1[N+](=O)[O-],n,u,n,n,n,n
CCc1ccc(CNCc2c(C(=O)O)c(C)n(Cc3c(F)cccc3Cl)c2C)cc1,n,n,x,n,x,n
Cc1cnc(C(=O)Nc2cccc3ncccc23)cn1,n,n,n,n,n,n
Cc1ccc(C(=O)Nc2nnc(S(=O)(=O)N(C)Cc3ccc(Cl)cc3)s2)cc1,n[15.4 µM],n,x,n,x,n
Cc1ccc(OCCSc2nc3ccccc3n2CC(=O)NC(C)C)cc1,n,n,x,n,x,n
CC(C)CC(=O)NC(c1cccs1)c1ccc2cccnc2c1O (stereo not given),n,n,n,x,u,n
O=C(NC1(C(F)(F)F)C(=O)Nc2c1c(=O)[nH]c(=O)n2-c1ccc(Cl)cc1)c1ccccc1F (stereo not given),n,n,x,n,x,n
COc1cccc2cc(-c3nc(-c4ccccc4F)no3)c(=O)oc12,n,n,x,n,x,u
Cc1ccc(CN2CCN(/N=C/c3ccc(O)c(O)c3)CC2)cc1,u,31.6µM,n,n,n,n
CC(Sc1nc2ccccc2c(=O)n1C)C(=O)N(C)C1CCCCC1 (stereo not given),n,n,x,-79,n,u
O=C(/C=C/c1ccc(Cl)cc1)NC(=S)Nc1ccc(NC(=O)c2ccco2)cc1,n,n,n,-70,n,n
COc1ccccc1Cn1c(-c2ccccc2OC)nc2ccccc21,n,n,n,-68,n,u
Cc1cc2ccccn2c1C(=O)c1ccc(S(=O)(=O)N(C)C)cc1,n,n,n,-66,n,u
CC(C)(C)NC(=O)N1c2ccccc2Sc2ccccc21,n,n,n,-60,n,n
SMILES,Tb PYK inh,Sm TGR block,Giardia FBPA inh,HCMV antiviral,RE007 growth inh,FMDV inh
Cc1cccc2sc(N(CCCN3CCOCC3)C(=O)CS(=O)(=O)c3ccc(F)cc3)nc12,n,n,x,n,n,n
Cc1ccc(C)c(N2CCN(C(=O)C3CCCN(Cc4nc(-c5cccc(Cl)c5)oc4C)C3)CC2)c1 (stereo not given),n,n,x,n,x,u
CCC(=O)Nc1ccc2nc(SCCOc3cccc(C)c3)sc2c1,n,n,x,-64,x,n
Cc1ccc2nc(-c3cc(N)cc(N)c3)oc2c1,n,50µM,n,n,n,n
Clc1ccccc1/C=N/NC1=Nc2cccc3cccc1c23,n,n,n,n,n,n
CN(CCO)C(=O)c1cn(C2CCN(Cc3ccc4ccccc4c3)CC2)nn1,x,x,x,x,x,n
O=C(CN1CCN(c2ccccc2)CC1)NC(=O)NCc1ccco1,n,n,n,n,n,n
COc1ccc(NS(=O)(=O)c2ccc(NC(=O)c3ccc(CN4CCOCC4)cc3)cc2)cc1,n,u,n,-89,n,n
COc1cc2c(c(OC)c1OC)-c1ccc(OC)c(=O)cc1[C@@H](NC=O)CC2,x,x,n,x,x,x
CCC1CN(C(=O)N2CCC(C(=O)NCCc3ccc(OC)cc3OC)CC2)c2ccccc2O1 (stereo not given),n,n,x,n,n,u
Cc1cc(O)c(C(C[N+](=O)[O-])c2ccc(Cl)cc2)c(=O)o1 (stereo not given),n,u,n,n,n,n
N#Cc1ccc(N2C(=O)[C@@H]3C(C(=O)c4cnccn4)=NN[C@@H]3C2=O)cc1,n,8.9µM,u,n,n,u
CCOC(=O)c1c(CC(C)C)csc1NC(=O)COC(=O)c1ccc(O)cc1,n,n,x,n,n,35.5µM
C=C(C)CSc1nnc(-c2cccc(S(=O)(=O)N(C)C)c2)n1-c1cc(OC)ccc1OC,n,n,n,-71,n,n
CCCCNc1c(-c2ccc(-c3ccc(C(C)=O)cc3)c(OC)c2)nc2cc(C)ccn12,n,x,x,-93,n,u
CN(C)c1ccc(/C=C2\C(=O)NC(=O)N(Cc3ccc(F)cc3)C2=O)cc1,n,0.79µM,n,n,n,n
Fc1cccc(NC(=S)Nc2ccc(Br)cc2)c1,n,20µM,n,n,n,n
COc1ccc(OC)c(-c2cc(C(=O)Nc3cccc(Cl)c3C)no2)c1,n,n,x,n,x,n
